{"source": "the supplement of paper PMC8728848", "experiment_in_all_cases": "glycan array binding signal (z-score within array); higher = stronger binding", "settings_in_all_cases": "glycan notation: IUPAC condensed, linker removed", "key": {"[1]": {"biological_target": "Fuc(a1-2)[GalNAc(a1-3)]Gal(b1-4)GlcNAc", "how_it_was_run": "(§1)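 Arrays were curated from the Consortium for Functional Glycomics database, 3228 in total, and kept only where the protein sequence was available. Binding is expressed as a within-array Z-score. This score was averaged across arrays of the same protein sequence at different concentrations or buffers and across linkers, and negative values can be read as non-binding.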"}, "[2]": {"biological_target": "Gal(a1-3)Gal(b1-3)Glc", "how_it_was_run": "as §1"}, "[3]": {"biological_target": "Gal(a1-3)Gal(b1-4)[Fuc(a1-3)]GlcNAc", "how_it_was_run": "as §1"}, "[4]": {"biological_target": "Gal(a1-4)Gal(b1-4)Gal", "how_it_was_run": "as §1"}, "[5]": {"biological_target": "Gal3S(b1-3)GlcNAc", "how_it_was_run": "as §1"}, "[6]": {"biological_target": "Gal6S(b1-4)Glc", "how_it_was_run": "as §1"}, "[7]": {"biological_target": "GlcA(b1-3)Gal", "how_it_was_run": "as §1"}, "[8]": {"biological_target": "GlcA(b1-6)Gal", "how_it_was_run": "as §1"}, "[9]": {"biological_target": "GlcNAc(b1-3)[GlcNAc(b1-6)]GlcNAc", "how_it_was_run": "as §1"}, "[10]": {"biological_target": "GlcNAc(b1-4)GlcNAc(b1-4)GlcNAc(b1-4)GlcNAc(b1-4)GlcNAc", "how_it_was_run": "as §1"}, "[11]": {"biological_target": "Neu5Ac(a2-3)Gal(b1-4)[Fuc(a1-3)]GlcNAc", "how_it_was_run": "as §1"}, "[12]": {"biological_target": "Neu5Ac(a2-3)Gal(b1-4)[Fuc(a1-3)]GlcNAc(b1-3)Gal", "how_it_was_run": "as §1"}, "[13]": {"biological_target": "Neu5Ac(a2-3)GalNAc(b1-4)GlcNAc", "how_it_was_run": "as §1"}, "[14]": {"biological_target": "Neu5Ac(a2-3)[GalNAc(b1-4)]Gal(b1-4)Glc", "how_it_was_run": "as §1"}, "[15]": {"biological_target": "Neu5Ac(a2-3)[Neu5Ac(a2-6)]GalNAc", "how_it_was_run": "as §1"}, "[16]": {"biological_target": "Neu5Ac(a2-6)Gal(b1-4)GlcNAc(b1-3)Gal(b1-4)[Fuc(a1-3)]GlcNAc(b1-3)Gal(b1-4)[Fuc(a1-3)]GlcNAc", "how_it_was_run": "as §1"}, "[17]": {"biological_target": "Neu5Ac(a2-6)GalNAc", "how_it_was_run": "as §1"}}, "note": "The full list was thinned out, with the strongest signals kept by preference.", "data": [{"binder": "TIM-1 (Mus musculus), AAL35774 (protein) MNQIQVFISGLILLLPGAVDSYVEVKGVVGHPVTLPCTYSTYRGITTTCWGRGQCPSSACQNTLIWTNGHRVTYQKSSRYNLKGHISEGDVSLTIENSVESDSGLYCCRVEIPGWFNDQKVTFSLQVKPEIPTRPPTRPTTTRPTATGRPTTISTRSTHVPTSIRVSTSTPPTSTHTWTHKPEPTTFCPHETTAEVTGIPSHTPTDWNGTVTSSGDTWSNHTEAIPPGKPQKNPTKGFYVGICIAALLLLLLVSTVAITRYILMKRKSASLSVVAFRVSKIEALQNAAVVHSRAEDNIYIVEDRP", "values": [{"measurement": "glycan array binding signal (z-score)", "setting": "[1]", "result": -0.268}, {"measurement": "glycan array binding signal (z-score)", "setting": "[2]", "result": -0.335}, {"measurement": "glycan array binding signal (z-score)", "setting": "[3]", "result": 2.6}, {"measurement": "glycan array binding signal (z-score)", "setting": "[4]", "result": 1.46}, {"measurement": "glycan array binding signal (z-score)", "setting": "[5]", "result": -0.247}, {"measurement": "glycan array binding signal (z-score)", "setting": "[6]", "result": -0.128}, {"measurement": "glycan array binding signal (z-score)", "setting": "[7]", "result": 2.46}, {"measurement": "glycan array binding signal (z-score)", "setting": "[8]", "result": 2.12}, {"measurement": "glycan array binding signal (z-score)", "setting": "[9]", "result": -0.61}, {"measurement": "glycan array binding signal (z-score)", "setting": "[10]", "result": 1.29}, {"measurement": "glycan array binding signal (z-score)", "setting": "[11]", "result": -0.451}, {"measurement": "glycan array binding signal (z-score)", "setting": "[12]", "result": -0.414}, {"measurement": "glycan array binding signal (z-score)", "setting": "[13]", "result": -0.411}, {"measurement": "glycan array binding signal (z-score)", "setting": "[14]", "result": -0.433}, {"measurement": "glycan array binding signal (z-score)", "setting": "[15]", "result": 0.386}, {"measurement": "glycan array binding signal (z-score)", "setting": "[16]", "result": -0.125}, {"measurement": "glycan array binding signal (z-score)", "setting": "[17]", "result": -0.529}]}]}
